These results are taken from PubChem BioAssay.

Assay [1] in a line: small molecules captured by biotinylated probe aFSTL3 – biochemical, small-molecule microarray, fluorescence 635/667, stem cell growth factor project, primary screen (AID 1064).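 Further: measures binding of the biotinylated anti-FSTL3 antibody to printed compounds.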 As to conditions: higher = more signal.
Assay [2] in a line: binders from COS7 lysate, DM2A8 probe, primary screen, torsin A project, cell lysate, small-molecule microarray, fluorescence 635/667 (AID 1065). As to conditions: higher = more signal, COS7 lysate expressing mutant human TOR1A.
Assay [3] is described as follows: small molecules captured by biotinylated probe aFGF2 – biochemical, small-molecule microarray, fluorescence 635/667, stem cell growth factor project, primary screen (AID 1067).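 Further: measures binding of biotinylated aFGF2 protein to printed compounds on slides; z-score merges feature fluorescence and signal-to-noise across triplicate slides.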 As to conditions: higher = more signal.
The nature of assay [4]: small molecules captured by biotinylated probe aFGF10 – biochemical, small-molecule microarray, fluorescence 635/667, stem cell growth factor project, primary screen (AID 1071).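 Further: score merges 667 nm spot intensity and signal to noise from triplicate slides.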 As to conditions: higher = more signal.
For assay [5], the target named is Neurogenic locus notch homolog protein 2 (Homo sapiens) (UniProt Q04721). Briefly: small molecules binding Notch2 protein – biochemical, small-molecule microarray, 635 nm fluorescence, stem cell growth factors, primary screen (AID 1073). As to conditions: higher = more signal.
Chain of Neurogenic locus notch homolog protein 2 (Homo sapiens) (Q04721 whole entry, looked up, canonical isoform): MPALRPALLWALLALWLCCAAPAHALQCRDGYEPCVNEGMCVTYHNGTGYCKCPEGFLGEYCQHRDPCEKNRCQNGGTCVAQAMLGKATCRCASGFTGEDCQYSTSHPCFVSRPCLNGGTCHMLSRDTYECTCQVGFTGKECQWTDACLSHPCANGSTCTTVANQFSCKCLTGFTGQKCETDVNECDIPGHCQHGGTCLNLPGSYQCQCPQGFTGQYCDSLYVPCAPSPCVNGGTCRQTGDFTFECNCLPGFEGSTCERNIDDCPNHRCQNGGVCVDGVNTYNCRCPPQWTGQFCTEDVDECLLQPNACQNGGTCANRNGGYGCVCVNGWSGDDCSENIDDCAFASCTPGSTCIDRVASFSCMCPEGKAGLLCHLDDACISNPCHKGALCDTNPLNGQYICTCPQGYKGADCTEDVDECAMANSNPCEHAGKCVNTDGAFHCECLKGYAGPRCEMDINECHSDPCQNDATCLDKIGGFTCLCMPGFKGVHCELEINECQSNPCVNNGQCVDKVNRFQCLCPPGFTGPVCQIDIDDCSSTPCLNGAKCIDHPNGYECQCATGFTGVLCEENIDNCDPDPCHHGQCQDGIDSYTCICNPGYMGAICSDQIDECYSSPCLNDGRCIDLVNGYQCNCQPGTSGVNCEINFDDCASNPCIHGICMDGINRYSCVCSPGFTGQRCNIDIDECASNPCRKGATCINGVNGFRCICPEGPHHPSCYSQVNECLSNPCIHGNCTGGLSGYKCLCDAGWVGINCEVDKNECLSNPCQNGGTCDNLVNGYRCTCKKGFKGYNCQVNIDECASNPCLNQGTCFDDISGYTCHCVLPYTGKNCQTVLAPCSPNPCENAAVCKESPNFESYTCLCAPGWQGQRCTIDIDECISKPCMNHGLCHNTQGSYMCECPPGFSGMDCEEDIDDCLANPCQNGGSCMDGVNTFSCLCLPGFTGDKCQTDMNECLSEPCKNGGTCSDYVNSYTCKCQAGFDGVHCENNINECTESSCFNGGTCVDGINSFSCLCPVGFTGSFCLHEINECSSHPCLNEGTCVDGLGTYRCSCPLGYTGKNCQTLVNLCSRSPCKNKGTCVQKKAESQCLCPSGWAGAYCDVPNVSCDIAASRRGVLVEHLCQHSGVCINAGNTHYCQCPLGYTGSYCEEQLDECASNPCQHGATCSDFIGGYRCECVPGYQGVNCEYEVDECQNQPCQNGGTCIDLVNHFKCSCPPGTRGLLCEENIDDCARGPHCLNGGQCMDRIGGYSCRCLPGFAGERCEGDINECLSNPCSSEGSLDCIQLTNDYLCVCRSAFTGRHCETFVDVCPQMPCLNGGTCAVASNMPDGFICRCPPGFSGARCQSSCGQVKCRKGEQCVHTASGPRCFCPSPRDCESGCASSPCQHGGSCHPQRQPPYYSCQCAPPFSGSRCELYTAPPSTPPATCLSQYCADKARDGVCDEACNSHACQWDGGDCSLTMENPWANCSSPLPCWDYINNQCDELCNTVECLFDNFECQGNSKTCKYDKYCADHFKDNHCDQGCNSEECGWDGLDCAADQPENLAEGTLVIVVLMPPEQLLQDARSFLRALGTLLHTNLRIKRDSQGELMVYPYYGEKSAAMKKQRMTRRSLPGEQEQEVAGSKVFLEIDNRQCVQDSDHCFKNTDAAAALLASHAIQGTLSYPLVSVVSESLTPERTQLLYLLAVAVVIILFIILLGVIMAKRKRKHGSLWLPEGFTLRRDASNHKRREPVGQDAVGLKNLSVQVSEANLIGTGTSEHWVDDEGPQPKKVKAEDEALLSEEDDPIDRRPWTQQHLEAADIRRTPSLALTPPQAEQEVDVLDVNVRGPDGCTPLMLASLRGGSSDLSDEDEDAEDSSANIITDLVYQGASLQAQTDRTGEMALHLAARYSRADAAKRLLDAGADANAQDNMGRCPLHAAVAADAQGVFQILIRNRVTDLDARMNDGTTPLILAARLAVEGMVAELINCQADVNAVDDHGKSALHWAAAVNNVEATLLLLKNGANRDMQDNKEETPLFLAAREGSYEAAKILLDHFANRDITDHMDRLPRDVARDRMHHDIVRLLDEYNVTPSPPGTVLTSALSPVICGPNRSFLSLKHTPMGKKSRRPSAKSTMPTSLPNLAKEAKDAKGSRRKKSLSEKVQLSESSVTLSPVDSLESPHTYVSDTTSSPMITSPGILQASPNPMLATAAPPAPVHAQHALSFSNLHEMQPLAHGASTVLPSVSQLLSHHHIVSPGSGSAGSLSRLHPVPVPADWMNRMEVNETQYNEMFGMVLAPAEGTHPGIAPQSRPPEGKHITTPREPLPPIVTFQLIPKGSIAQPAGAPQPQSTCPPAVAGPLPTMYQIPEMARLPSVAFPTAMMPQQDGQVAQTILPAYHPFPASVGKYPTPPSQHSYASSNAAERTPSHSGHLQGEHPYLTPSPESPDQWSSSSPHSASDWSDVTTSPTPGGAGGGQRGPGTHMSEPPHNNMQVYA
For assay [6], the target named is Pro-neuregulin-1, membrane-bound isoform (Homo sapiens) (UniProt Q02297). Briefly: small molecules binding neuregulin-1 protein – biochemical, small-molecule microarray, fluorescence 635/667, psychiatric disease protein project, primary screen (AID 1075).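 Further: score combines 667 nm spot fluorescence with signal to noise.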 As to conditions: NRG1 binding, 635 nm fluorescence, higher = more signal.
Chain of Pro-neuregulin-1, membrane-bound isoform (Homo sapiens) (Q02297 whole entry, looked up, the tested form may be a part, canonical isoform): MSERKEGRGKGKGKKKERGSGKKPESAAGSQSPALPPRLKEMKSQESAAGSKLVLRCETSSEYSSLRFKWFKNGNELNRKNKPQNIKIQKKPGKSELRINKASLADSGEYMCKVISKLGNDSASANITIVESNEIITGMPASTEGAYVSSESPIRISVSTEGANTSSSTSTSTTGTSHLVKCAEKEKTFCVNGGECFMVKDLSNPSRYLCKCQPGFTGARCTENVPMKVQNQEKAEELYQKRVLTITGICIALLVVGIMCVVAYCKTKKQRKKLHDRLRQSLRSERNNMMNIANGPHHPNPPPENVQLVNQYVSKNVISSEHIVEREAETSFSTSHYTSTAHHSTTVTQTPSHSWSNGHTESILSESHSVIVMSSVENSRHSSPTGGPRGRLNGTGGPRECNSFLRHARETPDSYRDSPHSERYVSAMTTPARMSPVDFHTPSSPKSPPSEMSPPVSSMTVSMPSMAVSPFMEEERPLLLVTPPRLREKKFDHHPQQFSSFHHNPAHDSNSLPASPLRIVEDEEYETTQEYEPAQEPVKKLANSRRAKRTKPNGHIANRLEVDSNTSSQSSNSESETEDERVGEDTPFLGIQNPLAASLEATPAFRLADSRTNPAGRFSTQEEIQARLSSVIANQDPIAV
The test system of assay [7] is Neuregulin-1 EGF-like domain. Briefly: small molecules binding NRG1 EGF domain – biochemical, small-molecule microarray, 635 nm fluorescence, primary screen (AID 1081).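 Further: binding of the protein to compounds printed on small-molecule microarray slides.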 As to conditions: higher = more signal.
The nature of assay [8]: FRG1 expression reporter modulators in myotubes – cell-based, C2C12 myotubes, firefly/Renilla luciferase, luminescence, FRG1 inhibition for FSHD, primary screen (AID 1084). As to conditions: FRG1 promoter luciferase, higher = more signal, called active from +8 up or from −8 down.
The nature of assay [9]: small molecules captured by biotinylated probe aFST – biochemical, small-molecule microarray, fluorescence 635/667, stem cell growth factor project, primary screen (AID 1086).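 Further: score merges 667 nm fluorescence with signal-to-noise of each printed compound spot.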 As to conditions: higher = more signal.
The nature of assay [10]: binders of probe aHhip on microarray, primary screen, stem cell growth factor project, biochemical, small-molecule microarray, fluorescence 635/667 (AID 1087).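 Further: score merges spot fluorescence at 667nm with spot signal to noise ratio.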 As to conditions: higher = more signal.
Assay [11] has as its system PRMT1 (protein arginine N-methyltransferase 1). Briefly: small molecules binding arginine methyltransferase PRMT1 – biochemical, small-molecule microarray, 635 nm fluorescence, primary screen (AID 1088).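 Further: binding of Prmt1 protein to compounds spotted on small-molecule microarray slides.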 As to conditions: higher = more signal.
Assay [12] can be described thus: growth effects on S. cerevisiae YJM789 – YJM789 clinical isolate, OD600, 24 h, basal, primary screen (AID 1089).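 Further: growth of clinical yeast isolate S. cerevisiae YJM 789 seeded 1000 cells per well; test concentration not given here.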 As to conditions: higher = more signal, called active from +8 up or from −8 down.
A short description of assay [13]: S. pombe growth modifiers, basal conditions – strain 972, OD600, 24 h, no modulator, primary screen (AID 1090).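 Further: basal condition with compound alone and no growth modifier present; test concentration not given here.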 As to conditions: S. pombe 972 growth, higher = more signal, called active from +8 up or from −8 down.
A short description of assay [14]: budding yeast growth modifiers under rapamycin – strain BY4716, OD600, 96 h, primary screen (AID 1091). Further: test concentration not given here. As to conditions: S. cerevisiae BY4716 + rapamycin, higher = more signal, called active from +8 up or from −8 down.
For assay [15], the target named is Torsin-1A-interacting protein 2 (Homo sapiens) (UniProt Q8NFQ8). Briefly: small molecules binding lysate-expressed LULL1 – cell lysate, human LULL1 lysate, 635/667 nm fluorescence, primary screen (AID 1092).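 Further: probe is lysate of COS7 cells overexpressing human LULL1; score merges per-feature 667 nm fluorescence with signal-to-noise.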 As to conditions: small-molecule microarray, hLULL1 lysate binding, 635 nm fluorescence; higher = more signal.
Chain of Torsin-1A-interacting protein 2 (Homo sapiens) (Q8NFQ8 whole entry, looked up): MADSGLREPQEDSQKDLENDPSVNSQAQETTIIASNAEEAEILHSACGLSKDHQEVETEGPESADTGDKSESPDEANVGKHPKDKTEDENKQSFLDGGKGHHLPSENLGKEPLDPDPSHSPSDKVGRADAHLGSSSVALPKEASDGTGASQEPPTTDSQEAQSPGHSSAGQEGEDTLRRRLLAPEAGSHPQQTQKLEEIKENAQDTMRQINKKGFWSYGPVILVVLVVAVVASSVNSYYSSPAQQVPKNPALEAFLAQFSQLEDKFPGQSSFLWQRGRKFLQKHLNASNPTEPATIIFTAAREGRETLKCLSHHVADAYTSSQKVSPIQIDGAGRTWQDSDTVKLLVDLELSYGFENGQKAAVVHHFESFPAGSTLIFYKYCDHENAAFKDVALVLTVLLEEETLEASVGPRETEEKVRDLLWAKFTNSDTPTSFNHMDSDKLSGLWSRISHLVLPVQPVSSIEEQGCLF
Assay [16] is described as follows: optical density change of DRC41 E. coli – strain DRC41, OD650, 24 h, E. coli filamentation project, primary screen (AID 1093).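 Further: MC1000 strain lacking acrAB efflux and sulA so SOS filamentation is blocked; test concentration not given here.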 As to conditions: E. coli DRC41 growth, higher = more signal, called active from +8 up or from −8 down.
The nature of assay [17]: probe aLefty2 binding to arrayed compounds – biochemical, biotinylated probe, 635/667 nm fluorescence, primary screen (AID 1094).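 Further: score merges spot fluorescence near 667 nm with spot signal-to-noise ratio.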 As to conditions: small-molecule microarray, higher = more signal.
For assay [18], the system named is Noggin (protein binding on small-molecule microarray). Briefly: small molecules binding Noggin protein – biochemical, 635/667 nm fluorescence, primary screen (AID 1095).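 Further: score merges 667 nm feature fluorescence with signal to noise over triplicate slides.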 As to conditions: 635 nm fluorescence, higher = more signal.
Assay [19] deals with Neurogenic locus notch homolog protein 3 (Homo sapiens) (UniProt Q9UM47). Briefly: small molecules binding NOTCH3 protein – biochemical, 635/667 nm fluorescence, primary screen (AID 1096). As to conditions: small-molecule microarray, 635 nm fluorescence, higher = more signal.
The nature of assay [20]: probe aEGFR binding to arrayed compounds – biochemical, biotinylated probe, 635/667 nm fluorescence, primary screen (AID 1097).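 Further: probe is a biotinylated anti-EGFR antibody binding compounds printed on slides; score combines fluorescence near 667 nm and signal to noise of each spot.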 As to conditions: small-molecule microarray, higher = more signal.

Active and inactive are the calls of the source.

Consider `COCCCNC(=O)[C@]1(CCC(=O)OC(C)(C)C)N=C(c2ccc(OCCCO)cc2)O[C@@H]1c1ccccc1N=[N+]=[N-]`, for which the composite z-score in [1] came to 0.0081; in assay [2], 1.27; in assay [3], 0.15; in assay [4] it was 0.891; in assay [5], 1.33; in [6], 1.62. Besides, the composite z-score in [7] came out at 1.36; in assay [9], 1.51; in assay [10], 0.107; in assay [11], 1.54; in assay [15], 3.81; in assay [17], 0.0979. In addition, the composite z-score in assay [18] is 0.778; in [19], 1.11; in [20], 0.134. In addition, the z-score in assay [8] is 3.15 (inactive); in [12], -0.376 (inactive); in [13], -1.22 (inactive); in assay [14] it was 0.719 (inactive); in [16], 0.619 (inactive).
Regarding `O=C1[C@H]2[C@H]3[C@H](O)[C@H](O)CC(=NOCc4ccccc4)[C@H]3CC[C@H]2C(=O)N1C[C@@H]1CCCO1`, the composite z-score is -0.493 in [1]; -0.259 in assay [2]; -0.133 in assay [3]; 0.717 in assay [4]; 0.564 in [5]; 0.512 in assay [6]. Besides, the composite z-score in [7] was 0.792; in assay [9] it was 0.14; in [10] it was -0.123; in [11], -0.107; in assay [15], 0.78; in assay [17], -0.238. Also, the results for the composite z-score in assay [18], in [19] and in assay [20] were 0.322, 0.48 and -0.123, respectively. Also, the z-score in [8] was -0.187 (inactive); in assay [12] it was -0.139 (inactive); in assay [13], 0.531 (inactive); in assay [14] it was -0.351 (inactive); in assay [16], 0.0096 (inactive).
`CCCC[C@@H]1C[C@H]1[C@@H](NS(=O)(=O)c1cccc2cccnc12)c1ccc(-c2ccccc2)cc1`: the composite z-score in assay [1] was 0.682; in assay [2] it was -0.165; in assay [3] it was 0.0011; in [4], 0.0132; in assay [5], 0.523; in assay [6] it was 0.071. Also, the composite z-score in assay [7] is 0.918; in assay [9], 0.436; in assay [10], -0.0123; in assay [11] it was -1.42; in assay [15], 1.26; in assay [17], 0.0141. The composite z-score in assay [18] is -0.696; in assay [19], 0.32; in assay [20] it was -0.0728. For the same compound, the z-score is 0.448 (inactive) in assay [8]; 0.0994 (inactive) in assay [12]; 1.16 (inactive) in assay [13]; 0.676 (inactive) in assay [14]; -0.781 (inactive) in assay [16].
As to `COc1ccc(-c2ccc3c(n2)CCCN3CC(O)CN2CCCc3nc(C)c(C)cc32)cc1` (stereo not given), the composite z-score in [1] came out at 0.683; in assay [2] it was 1.55; in assay [3] it was 0.126; in [4], 0.961; in [5], 0.63; in assay [6] it was 0.641. Besides, the composite z-score in [7] was found to be 0.732; in assay [9], 1.02; in [10], 0.38; in assay [11], 1.43; in assay [15], 1.13; in assay [17], 0.429. The composite z-score in [18] was 0.824; in assay [19], 1.1; in [20], 0.243. Besides, the z-score in [8] was 3.33 (inactive); in assay [12], 0.0222 (inactive); in assay [13] it was -0.411 (inactive); in assay [14], -1.43 (inactive); in [16], 0.682 (inactive).
`COC(=O)[C@]1(CO)N=C(c2ccc(OCCCO)cc2)O[C@@H]1c1ccccc1N=[N+]=[N-]`: the composite z-score in assay [1] is 0.0947; in assay [2], 0.525; in [3], -0.0614; in [4], -0.0477; in assay [5] it was 0.01; in assay [6] it was 1.25. Besides, the composite z-score is 0.938 in [7]; 0.138 in assay [9]; -0.39 in assay [10]; 1.53 in assay [11]; 3.19 in [15]; -0.0639 in assay [17]. The composite z-score was 1.82 in assay [18], 0.298 in assay [19] and -0.162 in assay [20]. The z-score in assay [8] is 2.29 (inactive); in assay [12], -0.726 (inactive); in assay [13], -0.683 (inactive); in assay [14], -1.12 (inactive); in assay [16], 0.269 (inactive).
